The first assay concerns the target T1, ELK4 (Homo sapiens, UniProt P28324-2 1-405).
T1 sequence: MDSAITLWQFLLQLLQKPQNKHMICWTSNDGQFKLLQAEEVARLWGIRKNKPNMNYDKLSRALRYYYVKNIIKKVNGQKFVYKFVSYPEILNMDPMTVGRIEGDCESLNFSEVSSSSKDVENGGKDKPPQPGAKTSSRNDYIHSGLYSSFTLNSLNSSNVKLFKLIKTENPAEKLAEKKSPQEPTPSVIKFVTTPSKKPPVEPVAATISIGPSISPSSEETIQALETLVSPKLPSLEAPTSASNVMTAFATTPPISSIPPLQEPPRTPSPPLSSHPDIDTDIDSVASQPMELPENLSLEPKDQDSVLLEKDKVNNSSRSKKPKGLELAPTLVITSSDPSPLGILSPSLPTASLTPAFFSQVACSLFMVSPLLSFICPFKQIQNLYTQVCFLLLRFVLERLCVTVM
Description: DAPPL (digital affinity profiling via proximity ligation, sequencing); 10 mM Tris-HCl pH 7.5, 50 mM NaCl, 1 mM DTT, 4% glycerol, room temperature, 30 min; GST-TFs on glutathione beads, 16-mer random dsDNA library, 0.1% formaldehyde crosslink after washing; high values mean tight binding. To be noted: protein: recombinant; tags: N-terminal GST; dsDNA, one strand shown. The gist of the method: (§1)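 Human transcription factors carrying a GST fusion were produced in yeast, bound to glutathione beads, tagged with DNA barcodes and pooled together with a tag-only sample. Each pool was held with 200 nmole of a random double-stranded 16-mer DNA library in Tris/NaCl/DTT/glycerol buffer for 30 min at room temperature, then washed, crosslinked in 0.1% formaldehyde, proximity-ligated with BsaI/T4 ligase (1 h, 37 °C), PCR-amplified and sequenced on an Illumina NextSeq500. Binding signal is the read frequency of each hexamer for a given factor divided by its frequency in the tag-only sample.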
In the case of TGGCAA, the binding signal is 1.19 fold enrichment (6-mer frequency, TF over GST control).

Consider AATAAC, for which the binding signal was 1.13 fold enrichment (6-mer frequency, TF over GST control).

For ATTTGT, the binding signal is 1.45 fold enrichment (6-mer frequency, TF over GST control).

CTGGCA: the binding signal was 1.27 fold enrichment (6-mer frequency, TF over GST control).

Consider GCTTAT, for which the binding signal was 1.28 fold enrichment (6-mer frequency, TF over GST control).

Regarding TGTCTA, the binding signal was 1.06 fold enrichment (6-mer frequency, TF over GST control).

Turning to GCCGAT, the binding signal was 1.13 fold enrichment (6-mer frequency, TF over GST control).

Take ATTGGG: the binding signal was 1.18 fold enrichment (6-mer frequency, TF over GST control).

On to TTGATC, for which the binding signal is 1.14 fold enrichment (6-mer frequency, TF over GST control).

With AATCGC, the binding signal is 1.08 fold enrichment (6-mer frequency, TF over GST control).

On to CCTCTC, for which the binding signal was 1.36 fold enrichment (6-mer frequency, TF over GST control).

On to CCTCTT, for which the binding signal was 1.56 fold enrichment (6-mer frequency, TF over GST control).

In the case of TTTGGA, the binding signal was 1.14 fold enrichment (6-mer frequency, TF over GST control).

TCTACA: the binding signal is 1.17 fold enrichment (6-mer frequency, TF over GST control).

As for TCTCGC, the binding signal was 1.76 fold enrichment (6-mer frequency, TF over GST control).

With CTGATG, the binding signal was 1.83 fold enrichment (6-mer frequency, TF over GST control).

In the case of CTGATC, the binding signal was 1.39 fold enrichment (6-mer frequency, TF over GST control).

In the case of CTCATC, the binding signal is 1.32 fold enrichment (6-mer frequency, TF over GST control).

For the sequence ATATTT, the binding signal is 1.81 fold enrichment (6-mer frequency, TF over GST control).

Turning to TACAAT, the binding signal is 1.47 fold enrichment (6-mer frequency, TF over GST control).

On to CACTTG, for which the binding signal was 1.43 fold enrichment (6-mer frequency, TF over GST control).

Regarding TACGTT, the binding signal was 1.29 fold enrichment (6-mer frequency, TF over GST control).

For the sequence CATTCG, the binding signal was 1.05 fold enrichment (6-mer frequency, TF over GST control).

In the case of CCTTCG, the binding signal is 1.34 fold enrichment (6-mer frequency, TF over GST control).

Consider TGACCT, for which the binding signal is 1.74 fold enrichment (6-mer frequency, TF over GST control).

TATAAC: the binding signal was 1.17 fold enrichment (6-mer frequency, TF over GST control).

Take CTTTCA: the binding signal is 1.54 fold enrichment (6-mer frequency, TF over GST control).

As for AATATT, the binding signal was 1.35 fold enrichment (6-mer frequency, TF over GST control).

For CTTGCA, the binding signal was 1.4 fold enrichment (6-mer frequency, TF over GST control).

Turning to TTGCGG, the binding signal was 1.2 fold enrichment (6-mer frequency, TF over GST control).

For TCTGTT, the binding signal is 1.25 fold enrichment (6-mer frequency, TF over GST control).

TCCTGG: the binding signal is 1.38 fold enrichment (6-mer frequency, TF over GST control).

For CGAAAA, the binding signal is 1.12 fold enrichment (6-mer frequency, TF over GST control).

With TAATCC, the binding signal is 1.23 fold enrichment (6-mer frequency, TF over GST control).

On to TTTCTT, for which the binding signal was 1.17 fold enrichment (6-mer frequency, TF over GST control).

For CTCAGC, the binding signal was 1.24 fold enrichment (6-mer frequency, TF over GST control).

Take ACTTGT: the binding signal is 1.36 fold enrichment (6-mer frequency, TF over GST control).

On to CTTCTA, for which the binding signal is 1.53 fold enrichment (6-mer frequency, TF over GST control).

Turning to TTCGAT, the binding signal was 1.16 fold enrichment (6-mer frequency, TF over GST control).

As for TCTCCG, the binding signal is 1.68 fold enrichment (6-mer frequency, TF over GST control).

The next assay deals with T2, ETV2 (Homo sapiens, UniProt O00321 1-342).
T2 sequence: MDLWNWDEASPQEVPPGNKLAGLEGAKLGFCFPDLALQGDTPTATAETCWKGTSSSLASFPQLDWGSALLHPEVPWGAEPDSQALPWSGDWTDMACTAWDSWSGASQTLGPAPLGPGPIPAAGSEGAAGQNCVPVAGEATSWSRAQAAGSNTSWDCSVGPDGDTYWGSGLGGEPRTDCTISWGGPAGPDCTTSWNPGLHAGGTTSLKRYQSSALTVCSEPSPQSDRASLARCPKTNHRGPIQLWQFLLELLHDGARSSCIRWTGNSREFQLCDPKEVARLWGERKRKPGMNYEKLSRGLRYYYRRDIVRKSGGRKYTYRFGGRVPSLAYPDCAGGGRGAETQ
The description is as above. Conditions: protein: recombinant; tags: N-terminal GST; dsDNA, one strand shown. The gist of the method:
as §1
With TGGCAA, the binding signal is 1.11 fold enrichment (6-mer frequency, TF over GST control).

Regarding AATAAC, the binding signal is 1.31 fold enrichment (6-mer frequency, TF over GST control).

Take ATTTGT: the binding signal was 1.44 fold enrichment (6-mer frequency, TF over GST control).

For CTGGCA, the binding signal was 1.49 fold enrichment (6-mer frequency, TF over GST control).

On to GCTTAT, for which the binding signal was 1.11 fold enrichment (6-mer frequency, TF over GST control).

Take TGTCTA: the binding signal was 1.34 fold enrichment (6-mer frequency, TF over GST control).

GCCGAT: the binding signal was 1.13 fold enrichment (6-mer frequency, TF over GST control).

Take ATTGGG: the binding signal is 1.13 fold enrichment (6-mer frequency, TF over GST control).

On to TTGATC, for which the binding signal was 1.09 fold enrichment (6-mer frequency, TF over GST control).

On to AATCGC, for which the binding signal was 1.04 fold enrichment (6-mer frequency, TF over GST control).

Turning to CCTCTC, the binding signal is 1.44 fold enrichment (6-mer frequency, TF over GST control).

CCTCTT: the binding signal was 1.75 fold enrichment (6-mer frequency, TF over GST control).

For the sequence TTTGGA, the binding signal was 1.22 fold enrichment (6-mer frequency, TF over GST control).

As to TCTACA, the binding signal is 1.18 fold enrichment (6-mer frequency, TF over GST control).

On to TCTCGC, for which the binding signal is 1.96 fold enrichment (6-mer frequency, TF over GST control).

As for CTGATG, the binding signal is 1.7 fold enrichment (6-mer frequency, TF over GST control).

As for CTGATC, the binding signal was 1.13 fold enrichment (6-mer frequency, TF over GST control).

For CTCATC, the binding signal is 1.45 fold enrichment (6-mer frequency, TF over GST control).

On to ATATTT, for which the binding signal was 1.55 fold enrichment (6-mer frequency, TF over GST control).

In the case of TACAAT, the binding signal is 1.31 fold enrichment (6-mer frequency, TF over GST control).
